Here are results for twelve molecules from PubChem BioAssay (EPA / NIEHS).

The test system of one assay is DIO1 (gene 1733). The assay is described as follows: CCTE_GLTED_hDIO1: CCTE's human Deiodinase 1 (DIO1) Inhibition Assay, Great Lakes Toxicology and Ecology Division (GLTED) Lab (AID 2283987).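 Further: isolated human DIO1 enzyme in a cell-free setup rather than cells; enzyme activity read as free iodide liberated from substrate via Sandell-Kolthoff colorimetry.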 An outline of the steps: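 Steps: human DIO1 enzyme plus test chemical, 3 h incubation; free iodide then quantified in a second Sandell-Kolthoff step by absorbance. DMSO served as negative control and baseline.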

Assay [1] concerns the target PGR (gene 5241) (UniProt P06401). The assay is described as follows: TOX21_PR_BLA_Followup_Antagonist_ratio: Tox21 HEK293 Progesterone Receptor (PR) Antagonism Beta-lactamase Follow-Up Assay, Ratio (AID 2283934).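 Further: PR-UAS-bla HEK293T cells stimulated with 1 nM R5020 agonist for 16 hr.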 The gist of the method:
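Antagonist mode used 1 nM R5020 (final) as agonist on a beta-lactamase reporter line in HEK293T cells. Activity was taken from the substrate cleavage ratio after 16 hr exposure.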

A short description of assay [2]: TOX21_PR_BLA_Followup_Agonist_viability: Viability Assessment in the Tox21 HEK293 Progesterone Receptor (PR) Agonism Beta-lactamase Follow-Up Assay (AID 2283935).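 Further: signal loss means lower viability so actives are cytotoxic.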 An outline of the steps: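 Multiplexed viability counter-screen: ATP-coupled luciferase signal measured after 30 min at room temperature, following 16 hr compound treatment of PR-UAS-bla HEK293T cells grown in charcoal-stripped serum.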

Assay [3] is described as follows: TOX21_PR_BLA_Followup_Antagonist_viability: Viability Assessment in the Tox21 HEK293 Progesterone Receptor (PR) Antagonism Beta-lactamase Follow-Up Assay (AID 2283936).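 Further: hits lower the luminescence signal meaning cytotoxicity.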 An outline of the steps: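 PR-UAS-bla HEK293T cells (3,000/well, 2% charcoal-stripped FBS) given compound plus R5020 agonist, 16 h at 37C. CellTiter-Glo added after bla read, 30 min at room temperature; luminescence loss indicates cytotoxicity.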

Assay [4] addresses PGR (gene 5241) (UniProt P06401). Nature of the assay: TOX21_PR_LUC_Followup_Antagonist: Tox21 HEK293 Progesterone Receptor (PR) Antagonism Luciferase Follow-Up Assay (AID 2283938).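 Further: curve fitted upward as signal gain over DMSO baseline despite antagonist label.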 The gist of the method:
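Luminescence from ONE-Glo reagent, measured after 30 min at room temperature, served as readout. Cells (HEK293 carrying PR-A-luc) had been treated 16 h at 37C with DMSO-dissolved compounds. Activity was fitted against DMSO controls.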

The nature of assay [5]: TOX21_PR_LUC_Followup_Agonist_viability: Viability Assessment in the Tox21 HEK293 Progesterone Receptor (PR) Agonism Luciferase Follow-Up Assay (AID 2283941).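 Further: loss of signal means cytotoxicity so actives lower viability.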 The gist of the method:
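Luminescent ATP quantitation (CellTiter-Glo) serves as the read-out; a drop flags cytotoxic compounds. Cells are HEK293-PR-A-luc grown in 10% charcoal-stripped FBS, plated 3,000/well, and exposed to compound for 16 h.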

Assay [6] deals with PGR (gene 5241) (UniProt P06401). Nature of the assay: TOX21_PR_BLA_Followup_Agonist_ratio: Tox21 HEK293 Progesterone Receptor (PR) Agonism Beta-lactamase Follow-Up Assay, Ratio (AID 2283933). An outline of the steps: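 Agonist-mode follow-up in HEK293T cells carrying a UAS-driven beta-lactamase reporter, grown in 2% charcoal-stripped serum. Compounds act for 16 hr; activity is the ch2/ch1 cleavage ratio, with same-well CellTiter-Glo viability run in parallel.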

Assay [7] shares this target. The assay is described as follows: TOX21_PR_LUC_Followup_Agonist: Tox21 HEK293 Progesterone Receptor (PR) Agonism Luciferase Follow-Up Assay (AID 2283937; active means hit-call score of the fitted dose curve at least 0.9, where 1 is the maximum; inactive means score below 0.9). An outline of the steps:
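Agonist mode: reporter cells carrying PR-A and luciferase are treated 16 h with test compounds at 37C. Luciferase induction is measured by luminescence and fitted upward against DMSO.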

A short description of assay [8]: TOX21_PR_LUC_Followup_Antagonist_viability: Viability Assessment in the Tox21 HEK293 Progesterone Receptor (PR) Antagonism Luciferase Follow-Up Assay (AID 2283940). The gist of the method:
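Cellular ATP, measured with luciferase-coupled CellTiter-Glo, served as the viability endpoint after HEK293-PR-A-luc cells were exposed to test compounds for 16 h at 37C.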

Assay [9] can be described thus: CEETOX_H295R_TESTO_noMTC: CeeTox H295R High-throughput Steroidogenesis Assay for Testosterone (TESTO), maximum tolerated concentration (MTC) filtered results only (AID 2283924; active means hit-call score of the fitted dose curve at least 0.9, where 1 is the maximum; inactive means score below 0.9). The conditions noted are these: actives raise or lower the signal. The gist of the method: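 H295R cells prestimulated 48 h with 10 uM forskolin, then exposed 48 h to chemicals in 0.1% DMSO final. Testosterone in medium quantified by MTBE extraction and HPLC-MS/MS; bidirectional fit versus DMSO, concentrations […] filtered by MTT-based maximum tolerated concentration.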

Inconclusive results are not listed. The source made the active and inactive calls. How the source made its calls, unless noted: active means hit-call score of the fitted dose curve at least 0.9, where 1 is the maximum; inconclusive means response in the unintended direction; inactive means score below 0.9.

PGR (gene 5241), sequence (P06401 whole entry, looked up): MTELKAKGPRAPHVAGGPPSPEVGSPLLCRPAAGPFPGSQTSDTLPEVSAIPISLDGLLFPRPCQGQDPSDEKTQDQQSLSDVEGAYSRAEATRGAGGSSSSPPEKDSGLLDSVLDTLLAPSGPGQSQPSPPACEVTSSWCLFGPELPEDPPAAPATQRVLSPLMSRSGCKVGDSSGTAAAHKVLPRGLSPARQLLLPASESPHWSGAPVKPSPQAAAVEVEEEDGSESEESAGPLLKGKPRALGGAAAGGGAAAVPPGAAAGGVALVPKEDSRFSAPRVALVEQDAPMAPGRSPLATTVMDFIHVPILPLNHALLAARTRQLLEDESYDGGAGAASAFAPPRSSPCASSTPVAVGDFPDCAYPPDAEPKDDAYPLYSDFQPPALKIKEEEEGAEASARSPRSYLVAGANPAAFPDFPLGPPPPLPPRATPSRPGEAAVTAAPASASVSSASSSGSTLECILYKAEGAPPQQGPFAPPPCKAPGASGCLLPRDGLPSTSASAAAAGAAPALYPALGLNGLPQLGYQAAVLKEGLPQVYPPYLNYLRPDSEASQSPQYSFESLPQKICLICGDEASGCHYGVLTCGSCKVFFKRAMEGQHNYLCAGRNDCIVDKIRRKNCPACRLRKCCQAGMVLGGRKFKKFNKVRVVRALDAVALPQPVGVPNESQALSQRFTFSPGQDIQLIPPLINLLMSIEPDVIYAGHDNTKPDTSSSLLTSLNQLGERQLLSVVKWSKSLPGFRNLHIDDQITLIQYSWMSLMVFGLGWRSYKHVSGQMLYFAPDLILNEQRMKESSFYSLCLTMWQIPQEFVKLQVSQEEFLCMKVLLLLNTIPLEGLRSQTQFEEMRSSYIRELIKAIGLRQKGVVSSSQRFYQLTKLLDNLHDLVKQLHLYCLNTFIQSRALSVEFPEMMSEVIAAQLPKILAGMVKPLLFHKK

The term AC50 denotes the concentration giving half of the maximal activity seen. Take `CCCCCCCOC(=O)c1ccc(O)cc1`: the AC50 in the assay with DIO1 (gene 1733) is 75 µM (active).
On to `Nc1ccc(C(=O)OCCCOC(=O)c2ccc(N)cc2)cc1`, for which the outcome (with PGR (gene 5241) [1]; in [2]; in assay [3]; in the assay with PGR (gene 5241) [4]; in assay [5]) was inactive.
Take `Oc1ccc(-c2ccccc2)c(Cl)c1`: the outcome (with PGR (gene 5241) [6]; in assay [2]; in assay [3]; with PGR (gene 5241) [7]; in [8]) was inactive. Also, the half-maximal activity concentration (AC50) in the assay with PGR (gene 5241) [1] was 25.7 µM (active); with PGR (gene 5241) [4], 29.7 µM (active).
`O=C(O)c1cc(O)c2ccccc2c1O`: the AC50 in the assay with DIO1 (gene 1733) is 50.1 µM (active).
For `CCCCCCCCCCCCCCCCCCOS(=O)(=O)O`, in the assay with DIO1 (gene 1733), the AC50 was 90.1 µM (active).
For `COc1ccc(-c2coc3cc(O)cc(O)c3c2=O)cc1`, the AC50 with PGR (gene 5241) [1] was 29.5 µM (active); in the assay with PGR (gene 5241) [4] it was 81.7 µM (active). The call in assay [2], in assay [3] and in assay [8] was inactive.
For the molecule `N#Cc1ccc(C(c2ccc(C#N)cc2)n2cncn2)cc1`, the call in [9] was inactive.
Turning to `O=c1c(O)c(-c2ccc(O)cc2O)oc2cc(O)cc(O)c12`, the AC50 in the assay on DIO1 (gene 1733) is 9.81 µM (active).
The same measure, in the same setting: as for `CCCCCCCCCCCCc1ccc(O)cc1`, the figure is 31.5 µM (active).
`COc1ccc(C(=O)/C(Br)=C\C(=O)O)cc1`: in [9], the AC50 is 83.6 µM (active).
In the case of `CCCCC/C=C\C/C=C\CCCCCCCC(=O)O`, the half-maximal activity concentration (AC50) in the assay on DIO1 (gene 1733) was 19.2 µM (active).
With `c1ccc2c(c1)[nH]c1ccccc12`, the result (with PGR (gene 5241) [6]; with PGR (gene 5241) [1]; in [2]; in assay [3]; with PGR (gene 5241) [7]; in the assay with PGR (gene 5241) [4]) was inactive. For the same molecule, the result in assay [8] and in assay [5] was inactive.
